From PubChem BioAssay (NCI)
About 83,000 compounds went through this panel and 20% of them were active in at least one assay; those are over-represented in the sample as a whole.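 The endpoint reported here, percent growth, reads 100 for growth as untreated, 0 for no net growth and -100 for all cells dead.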 Values without a mark were called inactive. Active and inactive are the calls of the source. The calls were made as follows: active = growth percent below 10; inactive = the rest.

Experiments:
Assay in all cases: NCI-60 one-dose screen, 48 h (100 = growth as untreated, 0 = no growth, -100 = all killed)
Conditions in all cases: 10 µM
[1] = test system: DU-145 prostate
[2] = test system: K-562 leukemia
[3] = test system: MALME-3M melanoma
[4] = test system: MDA-MB-231 breast
[5] = test system: RXF 393 renal
[6] = test system: SF-268 CNS
[7] = test system: SF-295 CNS
[8] = test system: SF-539 CNS
[9] = test system: UACC-257 melanoma
[10] = test system: M14 melanoma
[11] = test system: HCT-15 colon
[12] = test system: HT29 colon
[13] = test system: SNB-75 CNS
[14] = test system: SNB-19 CNS
[15] = test system: U251 CNS
[16] = test system: PC-3 prostate
[17] = test system: SK-MEL-5 melanoma
[18] = test system: LOX IMVI melanoma
[19] = test system: SK-MEL-28 melanoma
[20] = test system: UACC-62 melanoma

Structure (SMILES)	growth [1]	growth [2]	growth [3]	growth [4]	growth [5]	growth [6]	growth [7]	growth [8]	growth [9]	growth [10]	growth [11]	growth [12]	growth [13]	growth [14]	growth [15]	growth [16]	growth [17]	growth [18]	growth [19]	growth [20]
CCN(CC)CCCOc1cccc2c1C(=O)c1cccc(OCCCN(CC)CC)c1C2=O	38.4%	16.1%	39.9%	35.5%	31.2%	44.3%	45.2%	40.2%	47.9%	48.1%	34.5%	11%	52.6%	34.1%	31.2%	33.2%	46.6%	16.9%	61.2%	–
CC(CN(C)C)Oc1ccc(OC(C)CN(C)C)c2c1C(=O)c1ccccc1C2=O (stereo unspecified)	46.1%	24.5%	67.6%	40.9%	59.2%	47.8%	48.2%	51%	72.8%	56.6%	88.2%	20.8%	54.9%	37.2%	30.1%	38.3%	69.1%	27.4%	96%	–
Oc1ccc(/C=N/N=C2c3ccccc3-c3ccccc32)c(O)c1	90%	64.8%	105%	48.3%	49.6%	83.1%	101%	89.1%	84.7%	74.4%	46.4%	97.5%	73.1%	80.3%	78.7%	72.9%	25.8%	70.3%	74.5%	–
COc1ccc(N=Nc2cc(OC)c(OC)c(OC)c2)cc1	97.3%	69.4%	77.9%	89.4%	86%	91.3%	83.6%	82.6%	84.9%	74.3%	82%	69.1%	78.7%	89%	79.5%	67.2%	80%	79%	92%	–
CN(C)CCCOc1ccc(NC2=C(Cl)C(=O)C(Nc3ccc(OCCCN(C)C)cc3)=C(Cl)C2=O)cc1	-95.8% (active)	-11.7% (active)	-71.7% (active)	-80.2% (active)	-97.9% (active)	-51.2% (active)	-22.8% (active)	-87.9% (active)	-88.2% (active)	-71.8% (active)	-82% (active)	-54.1% (active)	-77.9% (active)	-48.6% (active)	-91.2% (active)	-7.37% (active)	-96.6% (active)	-80.5% (active)	39.4%	-74.9% (active)
Cc1ccc(N=Nc2ccccc2)cc1	111%	112%	98.4%	109%	106%	99.8%	90.3%	100%	88%	90.9%	99.5%	92.3%	105%	102%	101%	78.1%	102%	103%	102%	–
CCN(CC)CCNc1ccc(C)c2sc3cc(Cl)ccc3c(=O)c12	43.5%	-51% (active)	-26.4% (active)	-15.9% (active)	12.9%	47%	70%	66.3%	-28.2% (active)	-64.9% (active)	26.6%	-25% (active)	59.8%	47%	16.5%	34.9%	14.1%	-84.5% (active)	-59.3% (active)	–
CC1CCCC(C(=O)O)C1C(=O)O (stereo unspecified)	114%	87.6%	87.8%	92.8%	94.5%	105%	94.8%	97.8%	80.8%	94.7%	102%	98.8%	100%	101%	86%	76%	102%	98%	111%	–
CC[C@@H](C(=O)[C@H](C)[C@H](O)[C@@H](C)[C@H]1O[C@H]([C@@H](CC)C(=O)N(CC)CC)CC[C@H]1C)C1O[C@]2(C=C[C@@H](O)[C@]3(CC[C@@](C)([C@H]4CC[C@](O)(CC)[C@H](C)O4)O3)O2)[C@H](C)C[C@@H]1C (stereo partly specified)	55.1%	16.2%	-20.1% (active)	15.9%	14%	42.1%	-6.82% (active)	38.2%	12.4%	11.7%	9.17% (active)	13.8%	6.47% (active)	12.8%	24.2%	3.64% (active)	-74.7% (active)	31%	27%	–
CCOC(=O)C(C)(c1ccccc1)c1ccccc1	106%	113%	112%	111%	123%	104%	102%	97.7%	93.5%	102%	104%	96.2%	94.2%	99.3%	104%	97.8%	108%	102%	111%	102%
COc1cc(/C=C/c2cc(/C=C/c3ccc(O)c(OC)c3)n(C(=O)Nc3ccc(C)cc3)n2)ccc1O	2.02% (active)	2.29% (active)	17.3%	19.9%	-47.5% (active)	-11.5% (active)	0.531% (active)	5.95% (active)	4.8% (active)	2.3% (active)	15.2%	-22.4% (active)	9.53% (active)	20.3%	6.19% (active)	8.08% (active)	1.16% (active)	1.89% (active)	13.2%	–
CC(C)C[C@H](NC(=O)Cn1cccc(CNC(=O)c2ccccc2)c1=O)B(O)O	43.1%	11.6%	-35.3% (active)	-2.81% (active)	-19% (active)	-19.5% (active)	1.43% (active)	-16.6% (active)	-9.26% (active)	12.2%	64.7%	-0.24% (active)	-4.6% (active)	34.1%	17.2%	35.8%	-34.3% (active)	-60.4% (active)	19.4%	-17.1% (active)
CC(C)CCN(CCC(C)C)CC(=O)Nc1ccc(S(=O)(=O)c2ccc(NC(=O)CN(CCC(C)C)CCC(C)C)cc2)cc1	54%	3.86% (active)	19.4%	31%	24.9%	34.5%	90.1%	21.4%	56.2%	31.6%	10.4%	10.3%	79.3%	52.6%	10.5%	39.7%	47%	-78.4% (active)	72.6%	–
Cc1cc(SC#N)cc(C(C)(C)C)c1O	110%	91.3%	85.8%	113%	118%	103%	102%	95.6%	94.1%	90.3%	103%	91.4%	92.4%	113%	91.4%	66.8%	101%	100%	105%	–
Nc1ccc(CC[C@H]2CCC/C=C/[C@@H]3C[C@H](O)C[C@H]3[C@H](O)/C=C/C(=O)O2)cc1	16.2%	11.4%	-14% (active)	-80.5% (active)	-36.3% (active)	10.2%	13%	25.3%	4.74% (active)	3.35% (active)	6.58% (active)	-39.8% (active)	32.3%	29.5%	15.8%	12.9%	-84.9% (active)	-74.4% (active)	5.16% (active)	–
O=C(CCc1nnc2sc(-c3cc(O)c(O)c(O)c3)nn12)c1nc2ccccc2[nH]1	112%	8.3% (active)	103%	102%	115%	113%	82.8%	80%	110%	105%	88.8%	93.5%	93.6%	113%	94.4%	86.3%	84.1%	98.3%	110%	–
O=C(CI)OCC(COC(=O)CI)OC(=O)CI	59.5%	41.6%	24.3%	91.3%	24.7%	93.2%	94.8%	114%	76.5%	83.2%	53%	79.2%	116%	101%	100%	94%	93.1%	–	92.3%	80.9%
O=C(O)c1cc([N+](=O)[O-])ccc1Oc1ccccc1	104%	116%	81.3%	97.3%	107%	97.3%	101%	94.6%	96.8%	106%	95.4%	90.8%	98.1%	98.4%	95.9%	89.2%	84.6%	93.1%	107%	103%
CCCCN(CCCC)C(=O)[C@H](CC)[C@@H]1CC[C@@H](C)[C@@H]([C@H](C)[C@@H](O)[C@@H](C)C(=O)[C@H](CC)C2O[C@]3(C=CC(=O)[C@]4(CC[C@@](C)([C@H]5CC[C@](O)(CC)[C@H](C)O5)O4)O3)[C@H](C)C[C@@H]2C)O1 (stereo partly specified)	84.9%	24.4%	-5.97% (active)	46.8%	47%	68.6%	2.72% (active)	59.6%	21.3%	30%	54%	20.9%	33.3%	27%	32.7%	12.5%	18%	43.5%	23.8%	22.5%
CC(C)N(CCOc1cccc(-c2nc3sccn3c2-c2ccnc(S(C)(=O)=O)n2)c1)C(C)C	89.8%	69.1%	91.3%	57.8%	65.3%	92.5%	103%	91.9%	104%	111%	81.8%	54.5%	78%	101%	83.8%	72.7%	3.97% (active)	84.3%	99.3%	–
O=C(CCl)Nc1ccc(Cc2ccc(NC(=O)CCl)cc2)cc1	32.3%	0.772% (active)	-67.5% (active)	-15.8% (active)	-50.7% (active)	10.1%	70.1%	-87.7% (active)	16.3%	-35.3% (active)	-39.7% (active)	-39.1% (active)	61.1%	26.3%	-85.7% (active)	2.98% (active)	-88.5% (active)	-84.6% (active)	5.21% (active)	–
COc1ccc(-c2n[nH]nc2-c2cc(OC)c(OC)c(OC)c2)cc1	-14.1% (active)	8.16% (active)	37.3%	14.8%	33.3%	9.64% (active)	13.7%	10.3%	69.1%	12.2%	25.8%	4.38% (active)	50.1%	58.3%	1.61% (active)	23.4%	-53.9% (active)	9.46% (active)	64.4%	38.4%
c1ccc2c(c1)Cc1ccccc1N2CCN1CCCCC1	104%	91.5%	111%	81.5%	110%	99%	92.5%	94.9%	102%	86.1%	94.2%	74.4%	94.7%	90.6%	90.1%	82.7%	95.5%	87.8%	110%	–
COc1ccc2c(c1)C(=O)/C(=C/c1ncc([N+](=O)[O-])n1C)O2	-13.6% (active)	1.52% (active)	-56.2% (active)	-18.1% (active)	-54.4% (active)	-39.7% (active)	-18.4% (active)	-29.4% (active)	-43.9% (active)	-37.7% (active)	6.82% (active)	-20.5% (active)	69.5%	-16.6% (active)	-25.4% (active)	101%	-89% (active)	-68.1% (active)	-22.4% (active)	–
CNS(=O)(=O)Oc1ccc(-c2ccc3occc3c2)cc1	109%	89.1%	116%	100%	122%	102%	92.9%	98.1%	107%	113%	92.8%	99.1%	106%	101%	94.1%	90.6%	101%	96.4%	94.4%	87.3%
CCN(CC)CCOC(=O)c1cc(OCc2ccccc2)c(OCc2ccccc2)c(OCc2ccccc2)c1	64.6%	0.819% (active)	54%	16%	47%	59.3%	84.5%	81.1%	73.8%	18.4%	13.1%	7.14% (active)	72.1%	56.9%	18.3%	49.6%	63.3%	-16.9% (active)	63.2%	–
O=C(Cn1cc(CO)nn1)Nc1nc2ccccc2s1	113%	94.8%	93.8%	100%	112%	99%	106%	95%	104%	94.7%	105%	99.5%	92.4%	96.9%	102%	96.3%	102%	95.1%	106%	97%
